In the library only some 3.3% were active in any assay of this set; here they are far more common.
14-3-3 Bad inh = disrupts binding of bovine 14-3-3 zeta to phospho-Bad peptide; TR-FRET 14-3-3zeta/Dy647-pBad peptide displacement, 1 h; inhibition, % at 21.7 µM; 0.71% of 220,000 active; AID 781;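 active means inhibition above about 70%, limit read from the data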;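 further: 0% = full 14-3-3 plus peptide FRET controls and 100% = background without 14-3-3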
eIF4E 4G PPI = blocks eIF4E binding to eIF4G; P63073+Q04637; TR-FRET eIF4E-eIF4GI(517-606) binding, 2 h; inhibition, % at 21.7 µM; 0.37% of 220,000 active; AID 782;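 further: 0% = full FRET control wells and 100% = background wells lacking eIF4GI fragment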
Mcl1-Noxa inh = disrupts binding of human Mcl-1 to Noxa peptide; Q07820; TR-FRET Mcl-1/Noxa peptide binding, 2 h; inhibition, % at 21.7 µM; 1.5% of 220,000 active;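 active means compounds that cut the protein-peptide binding signal by more than 50% relative to plate controls in a single-dose test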;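 further: His-tagged Mcl-1 with rhodamine Noxa BH3 peptide and terbium anti-His antibody; 0% = Mcl-1 plus Noxa peptide wells and 100% = peptide-only wells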
Target sequence (Q07820 whole entry, looked up): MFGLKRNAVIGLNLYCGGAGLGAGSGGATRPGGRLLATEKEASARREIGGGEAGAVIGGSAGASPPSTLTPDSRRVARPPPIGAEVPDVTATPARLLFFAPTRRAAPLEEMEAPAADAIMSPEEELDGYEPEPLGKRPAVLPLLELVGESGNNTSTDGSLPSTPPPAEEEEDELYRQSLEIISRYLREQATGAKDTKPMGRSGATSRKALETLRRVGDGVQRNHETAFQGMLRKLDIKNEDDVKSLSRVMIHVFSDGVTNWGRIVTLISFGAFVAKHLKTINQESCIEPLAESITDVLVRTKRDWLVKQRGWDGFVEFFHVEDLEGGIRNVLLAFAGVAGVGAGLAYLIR
Mcl1-Bid inh = Mcl-1/Bid interaction inhibition | Q07820 | TR-FRET Mcl-1/Bid-Dy647 peptide binding, 1536-well | inhibition, % at 21.7 µM | 0.97% of 220,000 active;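 active means compounds that cut the binding signal by more than half at the single screening dose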;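 further: His-tagged Mcl-1 with europium anti-His antibody binding Bid BH3 peptide; 0% = Mcl-1 plus peptide wells and 100% = peptide-only wells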
Bim-Mcl-1 = inhibitors of Bim-Mcl-1 interaction, human; Q07820; Bead-based flow cytometry, Bim peptide-Mcl-1 binding; inhibition, % at 10 µM; 0.1% of 190,000 active; in the data active means inhibition above about 40%;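 further: 0% = no compound tracer wells and 100% = peptide blocker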
p47phox inh = inhibitors of human p47phox binding | P14598 | inhibition, % at 24.7 µM | p47phox/p22phox peptide binding, fluorescence polarization, 2 h | 0.53% of 220,000 active | AID 1274;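 further: 0% = p47phox with labelled peptide and 100% = labelled peptide alone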
Numbers without * were called inactive; [ ] = another dose, or the depositor's remark.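 How the source made its calls, unless noted: active means inhibition above about 30% (limit read from the data); inactive means the rest.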

`CC(=O)Oc1cc2c3c(c1)/C(=C1/SC(=S)NC1=O)C(=O)N3C(C)(C)C=C2C` gave 14-3-3 Bad inh -6, eIF4E 4G PPI -4, Mcl1-Noxa inh 51*, Mcl1-Bid inh -41 and p47phox inh 6.
Cc1ccc(S(=O)(=O)N2CCN(C(=O)Cn3nc(C(=O)O)c4ccccc4c3=O)CC2)cc1 was read as 14-3-3 Bad inh 0, eIF4E 4G PPI 1, Mcl1-Noxa inh 1, Mcl1-Bid inh -8 and p47phox inh -10.
For CC(NC(=O)Cn1cnc2c1c(=O)n(C)c(=O)n2C)c1ccccc1 (centres undefined) the results were 14-3-3 Bad inh -11, eIF4E 4G PPI 10, Mcl1-Noxa inh 20, Mcl1-Bid inh 94*, Bim-Mcl-1 1 and p47phox inh 0.
`O=C(Cc1cccs1)Nc1nnc(Cc2ccccc2)s1` gave 14-3-3 Bad inh -14, eIF4E 4G PPI 17, Mcl1-Noxa inh 82*, Mcl1-Bid inh -39, Bim-Mcl-1 -17 and p47phox inh -54.
O=C(/C=C/c1ccc(F)cc1)c1ccccc1Br was read as 14-3-3 Bad inh -4, eIF4E 4G PPI 3, Mcl1-Noxa inh 18, Mcl1-Bid inh 2, Bim-Mcl-1 -6 and p47phox inh -33.
`Cn1c2ccccc2c2cnn(CC(=O)Nc3ccccc3Br)c(=O)c21` gave 14-3-3 Bad inh 74*, eIF4E 4G PPI 7, Mcl1-Noxa inh -83, Mcl1-Bid inh 49 and p47phox inh 8.
For [O-][n+]1onc2c1CCC(=N/O)/C2=N\Nc1ccccc1 the results were 14-3-3 Bad inh 37, eIF4E 4G PPI 17, Mcl1-Noxa inh 78*, Mcl1-Bid inh -28 and p47phox inh -12.
`COc1ccc(/C(C)=N/NC(=O)Cn2nc([N+](=O)[O-])cc2C)cc1` gave 14-3-3 Bad inh 4, eIF4E 4G PPI 1, Mcl1-Noxa inh -10, Mcl1-Bid inh 2 and p47phox inh -1.
O=C(c1ccccc1)c1ccc(OCCCN2CCCC2)cc1 was read as 14-3-3 Bad inh 21, eIF4E 4G PPI 2, Mcl1-Noxa inh 21, Mcl1-Bid inh 24, Bim-Mcl-1 0 and p47phox inh -14.
Cc1ccc2nc(/C(C#N)=C\c3ccc(Oc4ccc([N+](=O)[O-])cn4)cc3)[nH]c2c1 was read as 14-3-3 Bad inh -1, eIF4E 4G PPI 1, Mcl1-Noxa inh -14, Mcl1-Bid inh 17, Bim-Mcl-1 -3 and p47phox inh -69.
CCN(CC)/C(Sc1ccccc1)=C(/C(Cl)=C(Cl)Cl)[N+](=O)[O-] was read as 14-3-3 Bad inh 6, eIF4E 4G PPI 4, Mcl1-Noxa inh -4, Mcl1-Bid inh 7, Bim-Mcl-1 -2 and p47phox inh 0.
Screening COc1ccc(N=c2oc3cc(O)ccc3cc2C(=O)Nc2ccccn2)cc1OC returned 14-3-3 Bad inh 18, eIF4E 4G PPI 8, Mcl1-Noxa inh 53*, Mcl1-Bid inh 5, Bim-Mcl-1 4 and p47phox inh -14.
For Cc1ccc(C(C)C)c(OCc2nc(-c3nonc3N)no2)c1 the results were 14-3-3 Bad inh -16, eIF4E 4G PPI 53*, Mcl1-Noxa inh 8, Mcl1-Bid inh 6, Bim-Mcl-1 2 and p47phox inh 166*.
For CCOC(=O)Cc1csc(NC(=O)Cc2ccc(Cl)cc2)n1 the results were 14-3-3 Bad inh -8, eIF4E 4G PPI -6, Mcl1-Noxa inh 2, Mcl1-Bid inh 55* and p47phox inh 10.
For CC1Cc2ccccc2N1CC(=O)Nc1ccc(N2CCOCC2)cc1 (centres undefined) the results were 14-3-3 Bad inh -16, eIF4E 4G PPI 4, Mcl1-Noxa inh 25, Mcl1-Bid inh -37, Bim-Mcl-1 -4 and p47phox inh 3.
`COc1cc(-c2nc3ccccn3c2/N=C/c2cc(OC)c(O)cc2Cl)ccc1O` gave 14-3-3 Bad inh -6, eIF4E 4G PPI 1, Mcl1-Noxa inh 57*, Mcl1-Bid inh -46, Bim-Mcl-1 -3 and p47phox inh -30.
`Cc1nc(SCC(=O)NC(=O)NC(C)C)nc(C)c1C` gave 14-3-3 Bad inh -3, eIF4E 4G PPI 4, Mcl1-Noxa inh 64*, Mcl1-Bid inh -15, Bim-Mcl-1 0 and p47phox inh -9.
